# According to PubChem BioAssay (EPA / NIEHS):
# Results filed as inconclusive are left out. Active and inactive are the calls of the source. The calls were made as follows, unless noted: active = hit-call score of the fitted dose curve at least 0.9, where 1 is the maximum; inactive = score below 0.9.
# Legend:
# [1] = CCTE_Shafer_MEA_acute_spike_number: CCTE's Neural Acute Assay for Total Number of Spikes, Shafer Lab (AID 2284008);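 as to AC50: curve fitted for decrease in spike count so AC50 reflects inhibitors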
# Outline: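 Total spike count from 40 min recordings before and during compound exposure (0.03-40 uM), given as per-well percent change. Cortical cultures from rat, DIV 13 or 15, 37 C; adaptive detection threshold 8x rms noise.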
# [2] = CCTE_Shafer_MEA_acute_firing_rate_mean: CCTE's Neural Acute Assay for Mean Firing Rate, Shafer Lab (AID 2284009);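 also: analyzed for loss of signal so actives lower firing rate relative to DMSO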
# Outline: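 Spontaneous spiking of primary rat cortical networks, DIV 13/15, 37 C. Compound 0.03-40 uM, n ≥3 wells; 40 min baseline vs 40 min treated. Endpoint fitted in loss-of-signal direction against DMSO.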
# [3] = CCTE_Harrill_HTTr_Viability_MCF7: CCTE's 6-hour Cell Viability Assessment for the High-Throughput Transcriptomics (HTTr) Platform, in MCF-7 cells cultured in DMEM + 10% fetal bovine serum, Harrill Lab (AID 2284010)
# Outline: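 Propidium iodide exclusion, imaged by high-content analysis, gauged viability after a six-hour exposure across eight concentrations. Cells were MCF-7 grown in DMEM with 10% fetal bovine serum; fits run in both directions against DMSO.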
# [4] = CCTE_Harrill_HTTr_Apoptosis_MCF7: CCTE's 6-hour Apoptosis Assessment for the High-Throughput Transcriptomics (HTTr) Platform, in MCF-7 cells cultured in DMEM + 10% fetal bovine serum, Harrill Lab (AID 2284011)
# Outline: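 High-content imaging of CellEvent Caspase 3/7 Green signal follows a six-hour exposure, with eight concentrations per chemical. MCF-7 cells grown in DMEM plus 10% fetal bovine serum; activity fitted in both directions against DMSO.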
# [5] = CCTE_Harrill_HTTr_CellCount_MCF7: CCTE's Cell Proliferation Assessment for the High-Throughput Transcriptomics (HTTr) Platform, Harrill Lab (AID 2284012; active = hit-call score of the fitted dose curve at least 0.9, where 1 is the maximum;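 also: cells exposed to compound for six hours; intended direction is loss of nuclei count meaning fewer cells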)
# Outline: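 Cell count from high-content imaging of Hoechst-labeled nuclei serves as viability/growth readout. Chemicals were applied to MCF-7 cells in eight concentrations for six hours, with fitting in both directions relative to DMSO.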
# [6] = CCTE_Shafer_MEA_acute_burst_number: CCTE's Neural Acute Assay for Single-Electrode Bursts, Shafer Lab (AID 2284013)
# Outline: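 Burst totals were derived with adaptive spike detection (8x rms threshold) on filtered signals from rat cortical cultures; change relative to pre-treatment baseline after 40-min compound exposure (0.03-40 uM) was fitted in the negative direction against DMSO.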
# [7] = CCTE_Shafer_MEA_acute_burst_duration_mean: CCTE's Neural Acute Assay for Mean Burst Duration, Shafer Lab (AID 2284014);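 also: hits are decreases in mean burst duration relative to DMSO controls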
# Outline: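 Acute exposure of mature rat cortical networks (DIV 13 or 15) grown on microelectrode arrays to 0.03-40 uM compound. Mean burst duration compared with the 40-min pre-dose baseline over a 40-min post-dose recording at 37 C.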
# [8] = CCTE_Shafer_MEA_acute_per_burst_spike_number_mean: CCTE's Neural Acute Assay for Average Number of Spikes Per Burst, Shafer Lab (AID 2284015);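 also: hits are decreases in mean spikes per burst versus baseline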
# Outline: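 Read-out: percent change in mean spikes per burst, each well's post-exposure 40-min recording versus its own 40-min baseline. Rat cortical cultures, DIV 13 or 15, compounds 0.03-40 uM; DMSO is negative control, loss-of-signal fitting.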
# [9] = CCTE_Shafer_MEA_acute_interburst_interval_mean: CCTE's Neural Acute Assay for Mean Interburst Interval, Shafer Lab (AID 2284016);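 also: percent change of mean interburst interval versus each well's own pre-dose baseline; curves fitted for decrease in interburst interval relative to DMSO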
# Outline: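 Rat cortical cultures, DIV 13/15; 20 min equilibration, 40 min baseline, compound 0.03-40 uM, 40 min re-recording, 37 C. Spikes detected at 8x rms noise (300-5000 Hz band-pass). Endpoint: % change in interburst interval, fitted in loss direction vs DMSO.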
# [10] = CCTE_Shafer_MEA_acute_burst_percentage_mean: CCTE's Neural Acute Assay for Percentage of Spikes in a Burst, Shafer Lab (AID 2284017);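 as to AC50: curve fitted for loss of signal so potency reflects decreased burst percentage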
# Outline: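 Rat cortical cultures, DIV 13/15, 37 C. Spikes detected at 8x rms noise (300-5000 Hz band-pass). Burst spikes/total spikes averaged across electrodes per well; % change post- vs pre-treatment (40 min each), loss-of-signal fit vs DMSO.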
# [11] = CCTE_Shafer_MEA_acute_burst_percentage_std: CCTE's Neural Acute Assay for Standard Deviation of Burst Percentage, Shafer Lab (AID 2284018);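 also: fitted in the negative direction so actives lower burst percentage SD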
# Outline: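 Primary rat cortical neurons on 16-electrode MEA wells were recorded 40 min at baseline (DIV 13 or 15), then 40 min after compound (0.03-40 uM), at 37 C. Well value is SD across electrodes of spikes-in-bursts/total spikes; endpoint is percent change, DMSO-referenced.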
# [12] = CCTE_Shafer_MEA_acute_per_network_burst_spike_number_mean: CCTE's Neural Acute Assay for Average Number of Spikes in a Network Burst, Shafer Lab (AID 2284019);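 as to AC50: curve fitted for loss of signal so actives reduce spikes per network burst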
# Outline: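 Acute exposure of rat primary cortical networks (DIV 13/15) on MEAs; adaptive spike detection at 8x rms noise, 37 C. Percent change in spikes per network burst after 40 min with compound (0.03-40 uM), negative direction vs DMSO.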
# [13] = CCTE_Shafer_MEA_acute_per_network_burst_spike_number_std: CCTE's Neural Acute Assay for Standard Deviation of Number of Spikes in a Network Burst, Shafer Lab (AID 2284020);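 also: fitted for decrease in spike-number SD versus DMSO so actives lower it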
# Outline: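 Acute MEA exposure, rat cortical neurons, 0.03-40 uM. Per-well % change versus own baseline; DMSO as negative control.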
# [14] = CCTE_Shafer_MEA_acute_per_network_burst_electrodes_number_mean: CCTE's Neural Acute Assay for Mean Number of Electrodes in a Network Burst, Shafer Lab (AID 2284021);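 also: curves fitted for decreases only so hits reduce electrodes per burst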
# Outline: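 Percent change from baseline was computed as mean electrode count per network burst, comparing 40 min recordings before and during compound (0.03-40 uM) exposure. Cultures were rat cortical neurons at DIV 13 or 15, recorded on MEAs at 37 C with an adaptive 8x rms threshold.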
# [15] = CCTE_Shafer_MEA_acute_network_burst_percentage: CCTE's Neural Acute Assay for Percentage of Network Bursts, Shafer Lab (AID 2284022);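 also: curves fitted for loss so actives lower network burst percentage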
# Outline: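 Network burst percentage (spikes in network bursts divided by total spikes) recorded at 37 C over 40 min baseline and 40 min after compound, 0.03-40 uM, in rat cortical cultures at DIV 13 or 15. Analysed as percent change from baseline versus DMSO.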
# [16] = CCTE_Shafer_MEA_acute_cross_correlation_area: CCTE's Neural Acute Assay for Area of Cross Correlation, Shafer Lab (AID 2284024);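 also: area under pooled inter-electrode spike cross-correlation near zero lag as percent change from own baseline; curves fitted for loss of cross-correlation area so actives lower synchrony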;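 as to outcome: rat primary cortical neuron networks on 48-well MEA at DIV 13 or 15 with 40 min exposure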
# Outline: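 Percent change in well-wide cross-correlation area (window around zero lag) between 40 min baseline and 40 min post-compound recordings, 37 C; rat cortical cultures on MEA at DIV 13 or 15, dosed 0.03-40 uM, wells needing >/= 10 active electrodes.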
# [17] = CCTE_Shafer_MEA_acute_cross_correlation_HWHM: CCTE's Neural Acute Assay for Cross Correlation at Half Width at Half Maximum, Shafer Lab (AID 2284026);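 also: percent change per well from pre-dose baseline in spike cross-correlogram half width; hits are a decrease in cross-correlogram half width relative to DMSO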;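 as to outcome: spontaneous network firing of rat primary cortical neurons on multiwell microelectrode arrays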
# Outline: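 Per-well percent change in cross-correlogram half width at half maximum, derived from 40-min recordings before and after compound (0.03-40 uM) at 37 C. Cultures were rat cortical neurons, DIV 13 or 15, with adaptive spike detection at 8x rms.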
# [18] = CCTE_Shafer_MEA_acute_synchrony_index: CCTE's Neural Acute Assay for Synchrony, Shafer Lab (AID 2284027);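 also: network synchrony index of spontaneous spiking in primary rat cortical neurons on MEAs; fitted for loss of signal so actives lower synchrony relative to DMSO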
# Outline: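 The synchrony index is taken as percent change per well between a 40 min baseline and a 40 min recording with compound (0.03–40 uM), at 37C. Rat cortical cultures on multiwell MEAs at DIV 13 or 15, spike threshold 8× rms noise.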
# [19] = molecular target: Estrogen receptor (Homo sapiens) (UniProt P03372); test: CCTE_Deisenroth_AIME_96WELL_LUC_Active: CCTE's 96-well Estrogen Receptor Transactivation Assay with AIME metabolic competence (ERTA luciferase; metabolism positive), Deisenroth Lab (AID 2284023; active = hit-call score of the fitted dose curve at least 0.9, where 1 is the maximum)
# Outline: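 Metabolism-positive mode: induced rat hepatic S9 in alginate microspheres conditions test solutions (0.002 - 200 uM, 10 points) for 2 hours. VM7Luc4E2 ER luciferase reporter cells then exposed 24 h; positive-direction fit against 17beta-estradiol, n=4 typical.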
# [20] = molecular target: Estrogen receptor (Homo sapiens) (UniProt P03372); test: CCTE_Deisenroth_AIME_96WELL_LUC_Inactive: CCTE's 96-well Estrogen Receptor Transactivation Assay without AIME metabolic competence (ERTA luciferase; metabolism negative), Deisenroth Lab (AID 2284025; active = hit-call score of the fitted dose curve at least 0.9, where 1 is the maximum)
# Outline: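 Metabolism-negative arm: chemicals (0.002–200 uM, 10 points) incubated 2 h with alginate-water microspheres, then medium moved onto VM7Luc4E2 cells for 24 h luciferase read-out. Positive direction vs 17beta-estradiol; n≥4 experiments.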
# Estrogen receptor (Homo sapiens), sequence (P03372 whole entry, looked up): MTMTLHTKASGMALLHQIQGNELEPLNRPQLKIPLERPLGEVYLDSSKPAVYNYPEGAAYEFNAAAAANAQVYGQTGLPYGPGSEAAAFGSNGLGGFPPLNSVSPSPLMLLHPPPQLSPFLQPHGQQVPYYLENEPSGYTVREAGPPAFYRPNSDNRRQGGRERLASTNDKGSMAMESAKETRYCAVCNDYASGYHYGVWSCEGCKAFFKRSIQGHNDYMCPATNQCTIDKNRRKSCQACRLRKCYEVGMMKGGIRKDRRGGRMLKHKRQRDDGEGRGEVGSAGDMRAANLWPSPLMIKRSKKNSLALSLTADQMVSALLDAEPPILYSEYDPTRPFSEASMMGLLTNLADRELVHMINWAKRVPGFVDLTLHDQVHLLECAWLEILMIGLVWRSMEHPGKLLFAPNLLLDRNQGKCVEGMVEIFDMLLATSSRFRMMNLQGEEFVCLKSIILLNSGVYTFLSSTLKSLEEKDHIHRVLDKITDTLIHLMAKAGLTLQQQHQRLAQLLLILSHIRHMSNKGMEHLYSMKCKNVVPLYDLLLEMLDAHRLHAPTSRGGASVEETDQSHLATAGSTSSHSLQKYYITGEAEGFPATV
structure (smiles),measurement,setting,value
OC1CCC(C2CCCCC2)CC1 (stereo not given),AC50,[1],20 µM (active)
same,AC50,[2],20 µM (active)
same,outcome,[3],inactive
same,outcome,[4],inactive
same,outcome,[5],inactive
same,outcome,[6],inactive
same,outcome,[7],inactive
same,outcome,[8],inactive
same,outcome,[9],inactive
same,AC50,[10],27.3 µM (active)
same,outcome,[11],inactive
same,outcome,[12],inactive
same,outcome,[13],inactive
same,outcome,[14],inactive
same,outcome,[15],inactive
same,outcome,[16],inactive
same,AC50,[17],30 µM (active)
same,outcome,[18],inactive
CC1=C(/C=C/C(C)=C/C=C/C(C)=C/C(=O)O)C(C)(C)CCC1,outcome,[3],inactive
same,outcome,[5],inactive
CC[C@H](c1ccc(O)cc1)[C@@H](CC)c1ccc(O)cc1,outcome,[1],inactive
same,outcome,[2],inactive
same,outcome,[3],inactive
same,outcome,[6],inactive
same,outcome,[7],inactive
same,outcome,[8],inactive
same,outcome,[9],inactive
same,outcome,[10],inactive
same,outcome,[11],inactive
same,outcome,[12],inactive
same,outcome,[13],inactive
same,outcome,[14],inactive
same,outcome,[15],inactive
same,outcome,[16],inactive
same,outcome,[17],inactive
same,outcome,[18],inactive
CCCCC(CC)COC(=O)CCCCC(=O)OCC(CC)CCCC (stereo not given),outcome,[3],inactive
same,outcome,[5],inactive
same,outcome,[19],inactive
same,outcome,[20],inactive
O=C(/C=C/c1ccc(O)cc1)CC(=O)/C=C/c1ccc(O)cc1,outcome,[3],inactive
same,outcome,[4],inactive
same,outcome,[5],inactive
same,AC50,[19],31.4 µM (active)
same,AC50,[20],43.2 µM (active)
NC(=O)N1C(=O)C(C(=O)c2cc(Cl)cs2)c2cc(F)c(Cl)cc21 (stereo not given),outcome,[3],inactive
same,outcome,[4],inactive
same,outcome,[5],inactive
CCCCCCCCC(=O)O,outcome,[3],inactive
same,outcome,[5],inactive
O=C(O)c1ccccc1C(c1ccc(O)cc1)c1ccc(O)cc1,outcome,[1],inactive
same,outcome,[2],inactive
same,outcome,[3],inactive
same,outcome,[4],inactive
same,outcome,[6],inactive
same,outcome,[7],inactive
same,outcome,[8],inactive
same,outcome,[9],inactive
same,AC50,[10],20 µM (active)
same,outcome,[11],inactive
same,AC50,[12],20 µM (active)
same,outcome,[13],inactive
same,outcome,[14],inactive
same,outcome,[15],inactive
same,AC50,[16],20 µM (active)
same,outcome,[17],inactive
same,AC50,[18],7.86 µM (active)
O=c1c(-c2ccc(O)cc2)coc2cc(O)ccc12,AC50,[1],3.28 µM (active)
same,outcome,[2],inactive
same,outcome,[5],inactive
same,outcome,[6],inactive
same,outcome,[7],inactive
same,outcome,[8],inactive
same,outcome,[9],inactive
same,outcome,[10],inactive
same,outcome,[11],inactive
same,AC50,[12],4.06 µM (active)
same,outcome,[13],inactive
same,outcome,[14],inactive
same,outcome,[15],inactive
same,outcome,[16],inactive
same,AC50,[17],24.4 µM (active)
same,AC50,[18],12.2 µM (active)
Nc1cccc2c(N)cccc12,outcome,[3],inactive
CCCCCCCCCCCCCCCS(=O)(=O)Oc1ccccc1,outcome,[1],inactive
same,outcome,[2],inactive
same,outcome,[6],inactive
same,outcome,[7],inactive
same,outcome,[8],inactive
same,outcome,[9],inactive
same,outcome,[10],inactive
same,outcome,[11],inactive
same,outcome,[12],inactive
same,outcome,[13],inactive
same,outcome,[14],inactive
same,outcome,[15],inactive
same,outcome,[16],inactive
same,outcome,[17],inactive
same,outcome,[18],inactive
CC(=O)NC1(c2cccc(F)c2)CCN(CC[C@@]2(c3ccc(Cl)c(Cl)c3)CN(c3ccccc3)C(=O)CO2)CC1,AC50,[1],1.47 µM (active)
same,AC50,[2],1.47 µM (active)
same,outcome,[5],inactive
same,AC50,[6],1.24 µM (active)
same,AC50,[7],1.04 µM (active)
same,outcome,[8],inactive
same,outcome,[9],inactive
same,AC50,[10],8.94 µM (active)
same,AC50,[11],20 µM (active)
same,outcome,[12],inactive
same,outcome,[13],inactive
same,outcome,[14],inactive
same,AC50,[15],8.3 µM (active)
same,AC50,[16],1.03 µM (active)
same,AC50,[17],20 µM (active)
same,AC50,[18],9.53 µM (active)
